These results are taken from PubChem BioAssay (NCATS).

Assay in all cases: Primary qHTS to identify gynecologic anti-cancer compounds using libraries of approved drugs and bioactive compounds (AID 1345084); note: nearly all actives have a fitted effect of over 55% in size
(In qHTS, concentration-response curves come from the screen itself.)

Assay [1] deals with C33A. The note with it: Gynecologic cancer cell panel viability, ATPlite luminescence, 48 h; series mostly up to 57.5 µM. The gist of the method:
(§1)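 ATP-based viability (ATPlite), 1,000 cells/well, 16 h pre-incubation, 48 h compound at 37 C, 5% CO2, 15 min RT before read.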
A general note: In ATP-based viability assays light output follows the ATP content of the culture.

For assay [2], the system named is CAOV3. Conditions: Gynecologic cancer cell panel viability, ATPlite luminescence, 48 h; series mostly up to 57.5 µM. The method in brief: as §1
For assay [3], the system named is CASKI. Conditions: Gynecologic cancer cell panel viability, ATPlite luminescence, 48 h; series mostly up to 57.5 µM. The method in brief: as §1
In assay [4] the test system is Es-2. Conditions: Gynecologic cancer cell panel viability, ATPlite luminescence, 48 h; series mostly up to 57.5 µM. The gist of the method:
as §1

The subject of assay [5] is HeLa. Conditions: Gynecologic cancer cell panel viability, ATPlite luminescence, 48 h; series mostly up to 57.5 µM. The method in brief: as §1
Assay [6] has as its system Hek293T. The note with it: Gynecologic cancer cell panel viability, ATPlite luminescence, 48 h, control line for the selectivity index; series mostly up to 57.5 µM. The gist of the method:
as §1

Assay [7] has as its system JEG-3. Conditions: Gynecologic cancer cell panel viability, ATPlite luminescence, 48 h; series mostly up to 57.5 µM. The method in brief: as §1

Records with an inconclusive call do not appear. A number with no mark means an inactive call. Activity calls are given as the source filed them. Calls come from the whole dose curve; as a rule, active = well fitted cell-killing curve with a large enough effect; inconclusive = small, poorly fitted or top-dose-only effect, or effect the other way; inactive = flat fitted curve, though single readings scatter.
Potency is the fitted concentration of half-maximal effect.

As to `Cc1[nH]c(/C=C2\C(=O)Nc3ccc(S(=O)(=O)N(C)c4cccc(Cl)c4)cc32)c(C)c1C(=O)N1CCN(C)CC1`, the Potency entry in assay [1], in assay [3], in assay [4], in assay [5], in assay [6] and in assay [7] was “inactive” in each case. Moreover, the Potency in assay [2] was 25.1 µM (active).
Take `C=C(C)C1=C[C@@]2(C)C(=CC1=O)CC[C@@H](O)[C@@H]2C`: the Potency result in assay [1], in assay [2], in assay [3], in assay [4], in assay [5] and in assay [6] was “inactive” each time. The Potency entry in assay [7] was “inactive”.
On to `COc1cc(C(C)C)c(Oc2cnc(N)nc2N)cc1I`, for which the Potency result in assay [1], in assay [2], in assay [3], in assay [4], in assay [5] and in assay [6] was “inactive” in each case. The Potency result in assay [7] is “inactive”.
`CC1(C)CC[C@]2(C(=O)O)CC[C@]3(C)C(=CCC4[C@@]5(C)C[C@@H](O)[C@H](O)[C@@](C)(CO)C5CC[C@]43C)[C@@H]2[C@@H]1O` (some centres undefined): the Potency entry in assay [1], in assay [2], in assay [3], in assay [4], in assay [5] and in assay [6] was “inactive” each time. The Potency result in assay [7] is “inactive”.
With `c1cc(NCCc2c[nH]c3ccccc23)cc(Nc2ccncc2)c1`, the Potency entry in assay [1], in assay [2], in assay [3], in assay [4], in assay [5] and in assay [6] was “inactive” throughout. Further, in assay [7], the Potency result was “inactive”.
In the case of `CN(C)C(=O)C(=O)c1cn(C)c2cc(Cl)c(C(=O)N3CCC(Cc4ccc(F)cc4)CC3)cc12`, the Potency entry in assay [1], in assay [2], in assay [3], in assay [4], in assay [5] and in assay [6] was “inactive” throughout. The Potency result in assay [7] is “inactive”.
Take `CO[C@H]1C[C@@H]2CC[C@@H](C)[C@@](O)(O2)C(=O)C(=O)N2CCCC[C@H]2C(=O)O[C@H]([C@@H](C)C[C@@H]2CC[C@@H](O)[C@H](OC)C2)CC(=O)[C@H](C)/C=C(\C)[C@@H](O)[C@@H](OC)C(=O)[C@H](C)C[C@H](C)/C=C/C=C/C=C/1C`: the Potency result in assay [1], in assay [2], in assay [3], in assay [4], in assay [5] and in assay [6] was “inactive” each time. Further, the Potency entry in assay [7] is “inactive”.
As to `COC1CCN(C(=O)c2cc(Cc3n[nH]c(=O)c4ccccc34)ccc2F)CC1`, the Potency entry in assay [1], in assay [2], in assay [3], in assay [4], in assay [5] and in assay [6] was “inactive” throughout. Besides, the Potency result in assay [7] is “inactive”.
For `Cc1ccc(C)c(NC(=O)[C@@H]2CCCN2S(=O)(=O)c2cccc3cccnc23)c1`, the Potency entry in assay [1], in assay [2], in assay [3], in assay [4], in assay [5] and in assay [6] was “inactive” in each case. For the same compound, the Potency result in assay [7] is “inactive”.
Regarding `Clc1cccc(COc2cncc(N3CCNCC3)n2)c1`, the Potency result in assay [1], in assay [2], in assay [3], in assay [4], in assay [5] and in assay [6] was “inactive” each time. In addition, the Potency entry in assay [7] is “inactive”.
On to `O=[N+]([O-])c1ccc(Oc2ccc3c(c2)CCC(c2ccccc2)O3)nc1` (centres undefined), for which the Potency entry in assay [1], in assay [2], in assay [3], in assay [4], in assay [5] and in assay [6] was “inactive” in each case. Besides, the Potency entry in assay [7] was “inactive”.
`O=C(OC1CN2CCC1CC2)N1CCc2ccccc2C1c1ccccc1` (centres undefined): the Potency entry in assay [1], in assay [2], in assay [3], in assay [4], in assay [5] and in assay [6] was “inactive” in each case. Besides, the Potency result in assay [7] was “inactive”.
Take `CNC(=O)[C@@H](c1ccccc1)N1CCc2cc(OC)c(OC)cc2[C@@H]1CCc1ccc(C(F)(F)F)cc1`: the Potency result in assay [1], in assay [2], in assay [3], in assay [4], in assay [5] and in assay [6] was “inactive” in each case. The Potency result in assay [7] is “inactive”.
Take `CCCCOc1ccc(S(=O)(=O)n2c(C)nc3ccccc32)cc1`: the Potency result in assay [1], in assay [2], in assay [3], in assay [4], in assay [5] and in assay [6] was “inactive” throughout. In addition, in assay [7], the Potency result was “inactive”.
In the case of `Cc1cc(C)nc(SCC(=O)Nc2ncc(Cc3cccc4ccccc34)s2)n1`, the Potency result in assay [1], in assay [2], in assay [3], in assay [4], in assay [5] and in assay [6] was “inactive” in each case. The Potency result in assay [7] was “inactive”.
For `C=C1C(=O)O[C@H]2C1CCC(C)=C1C(=O)C=C(C)[C@@]12O` (some centres undefined), the Potency entry in assay [1], in assay [2], in assay [3], in assay [4], in assay [5] and in assay [6] was “inactive” throughout. In assay [7], the Potency entry was “inactive”.
On to `C=C1/C(=C/C=C2\CCC[C@]3(C)[C@@H]([C@H](C)/C=C/[C@H](O)C4CC4)CC[C@@H]23)C[C@@H](O)C[C@@H]1O`, for which the Potency entry in assay [1], in assay [2], in assay [3], in assay [4], in assay [5] and in assay [6] was “inactive” throughout. In assay [7], the Potency entry is “inactive”.
On to `CCOc1ccc(-n2c(C(C)N(Cc3cccnc3)C(=O)Cc3ccc(F)c(C(F)(F)F)c3)nc3ncccc3c2=O)cc1` (centres undefined), for which the Potency entry in assay [1], in assay [2], in assay [3], in assay [4], in assay [5] and in assay [6] was “inactive” throughout. Besides, the Potency result in assay [7] is “inactive”.
Turning to `O=C(Nc1ccc(CN2CCOCC2)cc1)c1ccc(-c2cccc(Cl)c2)o1`, the Potency result in assay [1], in assay [2], in assay [3], in assay [4], in assay [5] and in assay [6] was “inactive” in each case. Also, the Potency entry in assay [7] was “inactive”.
Turning to `C/C=C/C=C/c1cc2c(C=O)c(O)c(CC=C(C)C)cc2o1`, the Potency entry in assay [1], in assay [2], in assay [3], in assay [4], in assay [5] and in assay [6] was “inactive” in each case. Moreover, in assay [7], the Potency entry is “inactive”.
`COC(=O)c1ccc2c(c1)nc(NC(=O)c1ccccc1)n2CCCc1ccccc1`: the Potency result in assay [1], in assay [2], in assay [3], in assay [4], in assay [5] and in assay [6] was “inactive” in each case. The Potency result in assay [7] was “inactive”.
With `O=C(Nc1ccc(Cl)cc1)C1CCCN(C(=O)c2cccc(-c3ccco3)c2)C1` (centres undefined), the Potency entry in assay [1], in assay [2], in assay [3], in assay [4], in assay [5] and in assay [6] was “inactive” each time. Besides, in assay [7], the Potency entry is “inactive”.
